Source: PubChem BioAssay
DTT redox prof: compounds producing H2O2 with reducing agent – biochemical, NIH compound library profiling, artefact control for MLSCN library redox annotation, primary screen; DTT-dependent redox cycling H2O2, phenol red/HRP absorbance; 100% = 100 µM peroxide control, 0% = buffer; activation, % at 10 µM; 0.03% of 200,000 active; AID 878;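 active means activation of at least 50% relative to the plate's high and low controls in the primary single-dose screen; inactive means activation below 50%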;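 further: compound incubated with DTT at 0.8 mM final as the reducing agent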
Arbovirus inh: blocks arbovirus infection; inhibition, % at 10 µM; 0.37% of 200,000 active; arbovirus infection cell-based antiviral screen; in the data active means inhibition above about 30%
HMGR II inh: inhibitors of class II HMG-CoA reductase from Enterococcus faecalis | purified E. faecalis HMGR, NADPH absorbance 340 nm kinetic | inhibition, % at 10 µM | 0.41% of 190,000 active;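 active means inhibition above a set limit, the median over all tested compounds plus 3 SD, cut at about 9.5% in these data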;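 further: enzyme runs in reverse so mevalonate oxidation gives rising NADPH absorbance; 0% = complete reaction with DMSO and 100% = background rate lacking mevalonate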
Ins promoter up: MIN6 insulin promoter up-regulation; MIN6 insulin promoter-GFP reporter, high-content imaging; active compounds read high; z-score at 5 µM; 0.3% of 190,000 active;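 active means z-score above 3 at 5 µM with at least 500 cells counted in the well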
p47phox inh: p47phox (human) inhibition; P14598; p47phox/p22phox peptide binding, fluorescence polarization, 2 h; 0.53% of 220,000 active; inhibition, % at 24.7 µM;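 active means inhibition above about 30%, limit read from the data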;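 further: 0% = p47phox with labelled peptide and 100% = labelled peptide alone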
Target sequence (P14598 whole entry, looked up): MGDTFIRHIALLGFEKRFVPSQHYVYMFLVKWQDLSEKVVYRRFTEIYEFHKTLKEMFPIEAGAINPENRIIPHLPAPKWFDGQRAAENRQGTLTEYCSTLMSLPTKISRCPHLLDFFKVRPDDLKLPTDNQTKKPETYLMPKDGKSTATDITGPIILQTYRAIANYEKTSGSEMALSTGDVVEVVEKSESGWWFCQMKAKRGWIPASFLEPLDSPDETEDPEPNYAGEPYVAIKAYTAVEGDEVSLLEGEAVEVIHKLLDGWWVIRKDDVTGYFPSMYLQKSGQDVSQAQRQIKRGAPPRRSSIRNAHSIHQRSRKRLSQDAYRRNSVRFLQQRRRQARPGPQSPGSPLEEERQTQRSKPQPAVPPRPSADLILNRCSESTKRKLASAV
Autophagy HCS: alters autophagy in cells; MEF GFP-LC3 puncta imaging; test concentration mostly 10 µM; calls only at 10 µM (by protocol); 0.98% of 190,000 active;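 active means percentage of spot-positive cells more than 3 SD above its plate mean, without a fluorescence outlier flag or 80% toxicity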;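 further: spot-positive cell cutoff set from DMSO-treated cells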
* = called active by the depositor; i = inactive; ? = inconclusive; · = no result shown; + = active, no number. Hits are enriched below; roughly 2.2% of the tested compounds scored in any of these assays.

SMILES | DTT redox prof | Arbovirus inh | HMGR II inh | Ins promoter up | p47phox inh | Autophagy HCS
O=C(Nc1nc2c(s1)CCCC2)c1ccc(Br)s1 | -1 | 38* | -6 | 0.63 | -16 | i
N#CC(C#N)=C1C=C2C=C(N3CCCCCC3)CCC2CC1 (centres undefined) | 0 | -13 | 1 | · | -255 | ?
CCc1ccc2c(c1)cc(CN(C(=S)Nc1ccccc1)C1CC1)c1nnnn12 | -2 | 13 | 0 | 1.4 | -20 | +
Cc1ccc2cc3c(N)c(C(=O)N4CCOCC4)sc3nc2c1 | 3 | -2 | 3 | -0.21 | -10 | i
Cc1ccc(S(=O)(=O)Cc2c(C)noc2C)cc1 | 0 | -2 | 0 | · | 1 | i
CCN(CC(=O)NC1CCS(=O)(=O)C1)S(=O)(=O)c1cccc(C(C)=O)c1 (centres undefined) | 0 | 8 | -12 | 0.05 | 43* | i
O=C(CNC(=O)c1ccc(Cl)cc1)NCCCn1ccnc1 | 2 | 7 | -4 | · | -12 | i
O=C(NC1CCCCCC1)C1CCN(S(=O)(=O)N2CCC3(CC2)OCCO3)CC1 | 3 | 4 | 3 | -0.02 | -7 | +
O=C(c1cc(-c2ccncc2)nc2ccc(Br)cc12)N1CCN(Cc2ccc3c(c2)OCO3)CC1 | -1 | -12 | -1 | -0.26 | -11 | i
CCn1nc(C)cc1C(=O)n1nc(C)c(Sc2ncccn2)c1C | · | · | · | 0.28 | -9 | ·
COC(=O)c1cccc(NC(=S)N2CCN(c3ccccc3F)CC2)c1 | 0 | 10 | 1 | -0.37 | · | i
CN1CCN(CCCC(=O)c2ccc(F)cc2)CC1 | -1 | 1 | 0 | 0.47 | 64* | i
CC(C)OC(=O)c1cccc2c1C(=O)c1ccccc1-2 | · | · | · | 1.4 | 50* | ·
CC1CCCN(CCCOc2ccccc2-c2ccccc2)C1 (centres undefined) | 0 | 15 | 0 | -0.94 | 31* | i
COc1ccccc1/C=C(/C(=O)OCC(=O)Nc1cc(C)ccc1C)c1ccccc1 | 0 | -4 | -5 | -0.13 | -5 | i
CCOC(=O)c1cnc2ccc(C(=O)OC)cc2c1Nc1ccc2c(c1)OCCO2 | 0 | 2 | -8 | · | 4 | +
CC(C)(C)C(=O)Nc1cc(C(F)(F)F)ccc1-n1ccnc1 | -2 | 0 | 13* | -0.42 | 3 | i
O=c1cnnc(N/N=C/c2c[nH]c3ccccc23)[nH]1 | 0 | 17 | -5 | -0.68 | 99* | i
CS(=O)(=O)N1CCc2cc(S(=O)(=O)N3CCCCC3)ccc21 | -1 | 17 | 16* | -1.1 | -1 | i
CSc1ccc(S(=O)(=O)Nc2ccc3c(c2)OCCO3)cc1 | -2 | 14 | -11 | · | -8 | i
CCOC(=O)c1cc(-c2ccccc2)sc1NC(=O)C(C)(C)C | 3 | -10 | -6 | -0.01 | 5 | i
Cc1ccc(-c2ccc(/C=C(\C#N)C(=O)Nc3cc(C)nn3-c3ccccc3)o2)cc1 | 0 | 2 | 1 | · | -8 | +
CCOc1ccc(S(=O)(=O)N2CCN(c3ccccc3)CC2)c2cccnc12 | -5 | 18 | -1 | · | -9 | i
COC(=O)c1ccc(C(NC(=O)c2cccnc2)NC(=O)c2cccnc2)cc1 | -2 | 4 | -5 | -0.49 | 2 | +
COc1ccc(C(=O)Nc2nnc(-c3cccs3)s2)cc1 | 0 | -22 | -4 | 0.41 | 1 | +
SMILES | DTT redox prof | Arbovirus inh | HMGR II inh | Ins promoter up | p47phox inh | Autophagy HCS
O=S(=O)(c1ccccc1)N1CCN(c2nnc(-c3ccccc3)c3ccccc23)CC1 | · | · | · | -0.05 | 3 | ·
COc1cc(/C=N/n2nnnc2N)cc(OC)c1OC | · | · | · | -0.61 | -8 | ·
Cc1cc(C)c2c(=O)n(CC(=O)NC3CCCC3)sc2n1 | · | · | · | 0.12 | 42* | ·
CCC(=O)Nc1ccc(C(=O)OCC(=O)c2ccc(C)c([N+](=O)[O-])c2)cc1 | 2 | 3 | -1 | 3.4* | -6 | i
COc1ccccc1-n1c(C)cc(/C=C2/C(=N)N3C(=NC2=O)SN=C3S(C)(=O)=O)c1C | -1 | 35* | -1 | -1 | -22 | i
COC(=O)c1ccc(NC(=O)CNc2ccccc2)cc1 | -1 | -4 | -5 | 1.1 | -1 | i
